Assay outcomes deposited in PubChem BioAssay by National Center for Advancing Translational Sciences (NCATS).
IMPase Li inh: qHTS Assay for Identifying the Cell-Membrane Permeable IMPase Inhibitors: Potentiation with Lithium | CHO-M1 cells, IP1 TR-FRET (IP-One), carbachol + lithium | Potency, µM (doses to about 59.4 µM), most hits filed as inhibitors | 0.35% of 210,000 active;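 further: IP1 builds up when IMPase is blocked and the TR-FRET signal falls; nearly all actives have a fitted effect of over 50% in size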
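Steps: plate 2000 CHO-M1 cells per well and culture 16–30 h; add compound and lithium; incubate 30 min, 37C; add d2-IP1 tracer and Eu cryptate anti-IP1 antibody in lysis buffer; read after 10 min at room temperature.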
PTAP TSG101 blk: qHTS Assay for Iinhibitors of HIV-1 Budding by Blocking the Interaction of PTAP/TSG101; AID 493005, 2010; Potency, µM (highest dose often 115 µM), most hits filed as inhibitors; Fluorescence polarization, FITC-PTAP peptide / Tsg101 binding; 340,000 tested, under 10 active; active means well fitted inhibition curve with a large enough effect in the main read-out, with a control signal flat, not every such curve was filed as active; inconclusive means small, poorly fitted or top-dose-only effect, or effect the other way, or a change in a side signal; inactive means no such curve, though single readings can be large or run the other way
Target sequence (Q99816 whole entry, looked up): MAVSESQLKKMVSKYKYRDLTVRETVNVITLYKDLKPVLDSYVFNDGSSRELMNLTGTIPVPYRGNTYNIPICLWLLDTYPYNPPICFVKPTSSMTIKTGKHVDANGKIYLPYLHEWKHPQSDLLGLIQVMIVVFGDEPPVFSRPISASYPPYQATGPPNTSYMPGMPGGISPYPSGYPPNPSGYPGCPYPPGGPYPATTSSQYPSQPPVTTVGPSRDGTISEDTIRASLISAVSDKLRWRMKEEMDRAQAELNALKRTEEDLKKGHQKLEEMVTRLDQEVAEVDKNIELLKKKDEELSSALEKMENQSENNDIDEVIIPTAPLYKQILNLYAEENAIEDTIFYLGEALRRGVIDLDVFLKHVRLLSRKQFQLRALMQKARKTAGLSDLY
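Tsg101 binding domain (10 uM final) was mixed with compound and a FITC-labeled PTAP peptide (50 nM final) in HEPES pH 7.5 buffer with NaCl, Tween 20, EDTA and TCEP; fluorescence polarization was read after 20 min at r.t.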
A-T KAP1 phos: qHTS Assay for Identifying a Potential Treatment of Ataxia-Telangiectasia. AID 485349, 2010. Potency, µM (doses to about 57.5 µM), most hits filed as activators. F2112 A-T fibroblasts, KAP-1 phosphorylation AlphaLISA; neocarzinostatin DNA damage 30 min before lysis. 0.19% of 320,000 active; further: nearly all actives have a fitted effect of over 45% in size
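ATM-like activity read as KAP-1 phosphorylation via AlphaLISA donor/acceptor antibody pairs after lysis and 6 hr at 25C. Cells were ATM-null patient fibroblasts (F2112, hTERT), dosed 60 min, then exposed to the DSB inducer NCS for 30 min.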
CBFb RUNX1 block: qHTS Assay for Compounds Blocking the Interaction Between CBF-beta and RUNX1 for the Treatment of Acute Myeloid Leukemia; AlphaScreen CBFb-His/RUNX1-biotin binding, biochemical; Potency, µM (doses to about 59.8 µM), usual class: inhibitors; 230,000 tested, under 10 active
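Inhibition was taken as any reduction in AlphaScreen signal from the CBF-beta–RUNX1 pair (His and biotin tags, 30 nM each), measured after compound (15 min) and bead (90 min) incubations at room temperature.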
Numbers stand for hits; . = inactive; ? = inconclusive; / = not tested or not shown; [ ] = another dose, or the depositor's remark. Compounds with a hit are over-represented: about 0.37% of the library has one in this group of screens. Unless noted, the call rests on the fitted dose curve; in most records, active means well fitted curve in the direction sought with a large enough effect; inconclusive means small, poorly fitted or top-dose-only effect, or another doubt; inactive means no such curve, though single readings can be large; an effect the other way counts as inactive or inconclusive.

SMILES	IMPase Li inh	PTAP TSG101 blk	A-T KAP1 phos	CBFb RUNX1 block
COc1ccc(-c2nc3cc([N+](=O)[O-])ccc3o2)cc1	/	.	.	.
Clc1nc(-c2ccccc2)cc(-c2ccc(Br)cc2)n1	/	.	/	/
COc1cccc(-c2ccc(C#N)c(SCC(=O)NCCc3cccc(Cl)c3)n2)c1	11µM	.	.	.
Cn1c2ccccc2c2c3c(c4c5ccccc5n(CCC#N)c4c21)CNC3=O	3.55µM	/	/	.
Oc1ccc(C2=NN(c3ccccc3)C(c3ccc(F)cc3)C2)cc1 (stereo unspecified)	/	.	.	/
C=CCN(c1ccccc1)S(=O)(=O)c1ccc(Cl)c(C(=O)OCC(=O)N(C)C2CCS(=O)(=O)C2)c1 (stereo unspecified)	.	.	.	.
Cc1cc(NC(=O)CSc2nc3ccccc3c(=O)n2-c2ccccc2)no1	7.08µM	.	.	.
COc1ccc(C(=O)N/N=C2\SCC(=O)N2Cc2ccc3c(c2)OCO3)c(OC)c1	.	.	.	.
C=C(C)n1c(=O)n(Cc2ccccc2C)c2ccccc21	/	.	11.2µM	/
COc1ccc(C2=NN(c3ccc(C=O)cc3)C(c3ccccc3)C2)cc1 (stereo unspecified)	/	.	.	/
Cc1ccc(-n2c(=O)c3c4c(sc3n3c(=S)[nH]nc23)CCC4)cc1	/	.	.	.
Cc1cc(NC(=O)CSc2nc(C(C)C)nc3ccccc23)no1	12.6µM	.	/	.
COc1ccc(OCCOC(=O)CCS(=O)(=O)c2ccc(C)cc2)cc1	/	.	.	/
CC(C)c1nc(SCC(=O)Nc2nc3c(s2)CCCC3)c2ccccc2n1	.	.	.	.
CC(=O)[C@@]1(N=Nc2ccc(S(N)(=O)=O)cc2)CCOC1=O	.	/	/	/
CC1Cc2cc(/C(O)=C3/C(=O)C(=O)N(CCN4CCOCC4)C3c3cccc(Cl)c3)ccc2O1 (stereo unspecified)	6.3µM	.	.	.
c1ccc(C2CC(c3cccs3)=NN2c2ccccc2)cc1 (stereo unspecified)	/	?	20µM	?
c1coc(CN2CNc3nc4ccccc4n3C2)c1	/	.	10µM	.
CCn1nc(C)c(CNC(=O)c2cc(COc3ccc(F)cc3Cl)on2)c1C	/	.	1.6µM	.
C/C(=N/NC(=O)CNC(=O)c1ccc2c(c1)OCO2)c1ccc2c(c1)CCCC2	.	.	.	.
CCCN(CC(=O)Nc1ccccc1OC)C(=O)CCC(=O)c1ccc(Cl)s1	/	.	.	/
NC1=CC(=O)c2cccc3cccc1c23	13µM	/	.	.
Cc1c(C(=O)O)sc2c1c(=O)n(Cc1ccccc1)c(=O)n2C	/	.	.	/
Cc1ccc(S(=O)(=O)N(C)C)cc1NC(=O)CN1C(=O)NC2(CCCCCCC2)C1=O	/	.	.	/
COc1ccc(OC)c(/C=C/C(=O)NC2=NCCS2)c1	11µM	.	.	.
SMILES	IMPase Li inh	PTAP TSG101 blk	A-T KAP1 phos	CBFb RUNX1 block
CC(=O)/C=C(\C)Nc1ccc(-c2cnc(-c3ccccc3)o2)cc1	8.9µM	.	.	.
CC1CC(NC(=O)c2cc3c(=O)n4ccccc4nc3n2C)CC(C)(C)C1 (stereo unspecified)	/	.	28µM	/
Cn1c(C(=O)N2CCN(C(=O)c3ccco3)CC2)cc2c(=O)n3ccccc3nc21	10µM	.	/	.
O=C(NC(=S)Nc1ccc2oc(-c3ccncc3)nc2c1)c1ccccc1F	5.62µM	.	.	.
O=C(NCCNC(=O)c1ccc(Cl)cc1Cl)c1ccccn1	/	.	.	/
COC(=O)N1C(=O)[C@](c2ccccc2)(C2CCCCC2)N1C(=O)OC	/	.	.	/
CCN(C(=O)c1cc2c(=O)n3ccccc3nc2n1CCCOC)C1CCCCC1	/	.	28µM	/
CCCCCCCCCCCCCCCC(O)C(N)CO (stereo unspecified)	.	.	.	?
COc1ccc(C(=O)Cc2ccccc2C(=O)O)cc1	/	.	/	/
O=C1C=C(O)c2cccc3cccc1c23	/	.	.	/
COC(=O)C1=CN(C2CC2)C=C(C(=O)OC)C1c1ccc(C(=O)OC)cc1	.	.	31.6µM	.
COc1ccc(C2c3ccc4ccccc4c3Oc3ncn(CCO)c(=N)c32)cc1OC (stereo unspecified)	/	.	.	/
COc1ccc(C2c3ccc4ccccc4c3Oc3ncn(CCCO)c(=N)c32)cc1OC (stereo unspecified)	/	.	39.8µM	.
CC(=O)Nc1ccc2c(c1)nc1n2CCN(C(C)c2ccccc2)C1 (stereo unspecified)	.	.	.	.
CCn1c(=O)c(C(=O)NCCc2ccc(Cl)cc2)c(O)c2ccccc21	/	.	.	/
COC(=O)c1sc(NC(=O)c2ccco2)nc1C	10µM	.	.	.
N#CCC(=O)N/N=C/c1ccc(N2N=C(c3ccccc3)CC2c2ccccc2)cc1 (stereo unspecified)	/	.	31.6µM	/
Cn1c(C(=O)N2CCOCC2)cc2c(=O)n3ccccc3nc21	/	.	.	/
O=C(N/N=C/c1ccc(Br)s1)c1ccncc1	.	.	.	.
CC(C)C[C@H](N)c1nnc(SCc2ccc(Cl)cc2)o1	/	.	40µM	.
COC(=O)N1C(=O)[C@@](c2ccccc2)(C2CCCC2)N1C(=O)OC	/	.	25µM	/
CN(C)CCCN(CCCN(C)C)C(=S)Nc1ccc(S(=O)(=O)N2CCOCC2)cc1	/	.	17.8µM	.
S=c1[nH]nc(COc2ccccc2)n1/N=C/c1ccccc1Cl	/	.	5.01µM	/
Cc1c(C)n(CCC#N)c2ccccc12	.	.	.	.
O=C(NC1CCCc2ccccc21)c1cccc(S(=O)(=O)N2CCOCC2)c1 (stereo unspecified)	.	.	.	.
SMILES	IMPase Li inh	PTAP TSG101 blk	A-T KAP1 phos	CBFb RUNX1 block
Cc1noc(C)c1CNCc1ccccc1	/	.	.	/
COc1ccc(/C=C/C(=O)NC2=NCCS2)cc1OC	.	.	.	.
Cc1cc(C)n(-c2ccc(S(=O)(=O)N3CCCC3)cc2[N+](=O)[O-])n1	/	.	.	.
N#C/C(C(=O)NCc1ccco1)=C1/SC=C(c2ccccc2)N1c1ccccc1	11.2µM	.	.	.
COCCN(C(=S)Nc1c(C)cccc1C)C(C)c1ccco1 (stereo unspecified)	/	.	20µM	.
CCn1cc(CNC(=O)c2cc(COc3ccc(F)cc3Cl)on2)cn1	.	.	.	.
Cc1ccc(-c2nc(NC(=O)CSc3nnc(C)s3)ns2)cc1	14µM	.	.	.
COc1cc2c(cc1NC(=O)Cc1ccc(C)cc1)oc1ccccc12	.	.	.	.
CCOC(=O)c1c(C)[nH]sc1=S	14.1µM	.	.	.
CC(=O)Nc1ccc(/C=N/NC(=O)c2cccc(S(=O)(=O)N3CCOCC3)c2)cc1	.	.	.	.
CC(C)Cc1nc2sc3c(=O)[nH]cnc3c2c2c1CCC2	10µM	.	.	.
CCc1nc(N2CCCC(C)C2)c2oc3ccccc3c2n1 (stereo unspecified)	/	.	40µM	.
S=c1[nH]nc(-c2cccnc2)o1	.	.	.	.
